# Rows were chosen to be rich in hits. Some 0.9% of all compounds tested hit in one or more screens of this group.
# TR-FRET SRC-2 ct = flags TR-FRET format artefacts in PPARgamma SRC-2 recruitment agonist screen. TR-FRET ratio at 8 µM. TR-FRET artefact counter-screen; active compounds read high. 200,000 tested, 0.4% active. AID 1049
# PPARg SRC2 recr = promotes SRC-2 coactivator recruitment by human PPARgamma. activation, % at 8 µM. 200,000 tested, 0.34% active. PPARgamma LBD-SRC-2 recruitment, biochemical. P37231; in the data active = activation above about 22%
# Target sequence (P37231 whole entry, looked up, the tested form may be a part): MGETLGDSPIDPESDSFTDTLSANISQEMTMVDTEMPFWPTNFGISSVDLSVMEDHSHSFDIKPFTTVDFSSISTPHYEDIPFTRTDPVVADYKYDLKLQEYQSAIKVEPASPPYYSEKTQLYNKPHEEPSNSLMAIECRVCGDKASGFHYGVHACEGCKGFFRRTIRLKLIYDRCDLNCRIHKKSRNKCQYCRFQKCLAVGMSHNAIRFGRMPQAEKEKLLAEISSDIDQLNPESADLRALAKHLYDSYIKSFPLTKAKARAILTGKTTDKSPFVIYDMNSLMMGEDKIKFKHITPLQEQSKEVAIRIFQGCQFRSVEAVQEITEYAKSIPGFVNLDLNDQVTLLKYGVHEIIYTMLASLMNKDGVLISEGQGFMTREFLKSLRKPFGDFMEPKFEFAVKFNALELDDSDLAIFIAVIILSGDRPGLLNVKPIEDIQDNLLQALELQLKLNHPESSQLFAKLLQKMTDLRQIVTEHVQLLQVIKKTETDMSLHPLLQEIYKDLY
# PPARg SRC-3 ag = agonists of human PPARgamma SRC-3 coactivator recruitment | P37231 | biochemical PPARgamma/SRC-3 coactivator recruitment assay | activation, % at 8 µM | 200,000 tested, 0.26% active | AID 731; in the data active = activation above about 23%
# SRC3 TRFRET art = flags TR-FRET format artefacts in PPARgamma SRC-3 recruitment agonist screen; TR-FRET artefact counter-screen, PPARgamma/SRC-3 format; active compounds read high; TR-FRET ratio at 8 µM; 99,000 tested, 0.39% active; AID 1048
# SRC1 TRFRET art = flags TR-FRET format artefacts in PPARgamma SRC-1 recruitment agonist screen; TR-FRET detection artefact counter-screen, emission ratio; active compounds read high; TR-FRET ratio at 8 µM; 99,000 tested, 0.34% active; AID 1051; in the data active = TR-FRET ratio above about 2300
# PPARg SRC-1 ag = promotes SRC-1 coactivator recruitment by human PPARgamma; P37231; PPARgamma-SRC-1 coactivator recruitment biochemical assay; activation, % at 8 µM; 200,000 tested, 0.41% active; in the data active = activation above about 19%
# A number is an active result; . = inactive; / = not tested or not shown. Cut-off read from the data, not from the text of the source, unless noted: active = TR-FRET ratio above about 2000; inactive = the rest.
SMILES,TR-FRET SRC-2 ct,PPARg SRC2 recr,PPARg SRC-3 ag,SRC3 TRFRET art,SRC1 TRFRET art,PPARg SRC-1 ag
Brc1cc2c(cc1C1Nc3ccccc3C3C=CCC31)OCO2 (stereo not drawn),.,.,.,.,.,.
CC(=O)Nc1ccc(C(=O)Nc2nc(-c3cccnc3)cs2)cc1,.,.,.,.,.,.
COc1ccc(-n2c(O)c(C=Nc3ccccc3)c3ccccc3c2=O)cc1,.,.,.,.,.,.
N#Cc1c(-c2ccco2)nc(SCC(=O)Nc2cccc(Cl)c2)[nH]c1=O,2164,.,.,/,/,.
CN(C)c1ccc(/C=C/c2ccncc2)cc1,.,.,.,/,/,.
[O-]/C(=C(\C(=S)Nc1ccccc1F)[n+]1ccccc1)c1ccc(-c2ccccc2)cc1,.,.,.,.,2348,.
COc1ccccc1CNC(=O)C(=O)NCC1OCCN1C(=O)c1cccs1 (stereo not drawn),.,.,.,.,.,.
N#Cc1c(-c2ccccc2)cc(-c2ccccc2)nc1SCc1nnc(-c2ccccc2)o1,.,.,.,/,/,86
CC(=O)Nc1ccc(Br)c2ccccc12,2043,.,.,2311,2333,.
COc1cccc(NC(=O)COC(=O)c2ccc(F)cc2F)c1,.,.,.,.,.,.
COc1ccc(C2=NN(C(=O)CSc3ncccn3)C(c3ccc(OC)cc3)C2)cc1 (stereo not drawn),.,.,.,.,.,.
COc1ccccc1C(=O)N1c2ccccc2Sc2ccccc21,.,.,.,.,.,.
c1cnc(Sc2ccc3nnnn3n2)nc1,.,.,.,.,.,.
O=c1c2cnn(-c3ccccc3)c2nc(-c2cccs2)n1-c1cccc(Cl)c1,.,.,.,2389,.,.
COc1ccc(OC)c(C2C(C(=O)c3cccs3)=C(O)C(=O)N2c2cc(C)on2)c1 (stereo not drawn),.,.,.,/,/,.
CCN(C(=O)COC(=O)c1cc(-c2ccccc2)nc2ccc(Br)cc12)C1CCS(=O)(=O)C1 (stereo not drawn),.,.,.,2241,2327,.
O=C(O)C1C2CC3C(OC(=O)C31)C2Cl (stereo not drawn),.,.,.,.,.,.
Cc1ccc(N=Cc2sc(O)c3ccccc23)c(C)c1,.,.,.,/,/,.
Cn1c(SCC(=O)Nc2cccc(Br)c2)nnc1-c1cc2ccccc2o1,.,.,.,/,/,31
O=C(c1ccccc1NS(=O)(=O)c1cccc2cccnc12)N1CCOCC1,.,.,.,.,.,.
O=C(NCCCN1CCCC1=O)c1ccc2c(c1)ncn2C1CCCCC1,.,22,.,.,.,.
Cc1cc(C(=O)NC(C)C2CCCO2)no1 (stereo not drawn),.,.,.,.,.,.
CNC(=S)N1N=C(c2ccc(OC)cc2)CC1c1ccc(N(C)C)cc1 (stereo not drawn),.,.,.,/,/,.
CNS(=O)(=O)c1ccc(C(C)(C)C)cc1,.,.,.,.,.,.
O=C(CSc1ccc(Br)c2cccc(Cl)c12)Nc1ccc(S(=O)(=O)Nc2nccs2)cc1,1982,.,.,2321,2830,30.0
SMILES,TR-FRET SRC-2 ct,PPARg SRC2 recr,PPARg SRC-3 ag,SRC3 TRFRET art,SRC1 TRFRET art,PPARg SRC-1 ag
Cc1sc(NC(=O)Cc2ccc3c(c2)OCO3)nc1-c1ccc2c(c1)CCN2C(=O)c1ccc(F)cc1,.,.,.,2623,.,.
CCOc1ccc(OCCCCNCCN)cc1,.,.,.,/,/,.
NC(=S)Nc1cccc2cc3ccccc3cc12,.,22,.,/,/,.
Cc1ccc(C)c(CSC2=NCCN2C(=O)c2cccs2)c1,.,.,.,.,.,.
CC(NC(=O)COc1ccc(N(C)S(=O)(=O)c2ccccc2)cc1)c1ccccc1 (stereo not drawn),.,.,.,.,.,.
CC(NC(=O)COC(=O)C1CSC2(C)CCC(=O)N12)C12CC3CC(CC(C3)C1)C2 (stereo not drawn),.,.,.,.,.,.
FC(F)(F)c1nnc2c(Sc3ccc(Cl)cc3)nc3ccccc3n12,.,.,.,/,/,31.8
Cn1nc(/C=C/c2ccccc2)ccc1=O,.,.,.,.,.,.
O=C(C1CCCN(S(=O)(=O)c2ccc(F)cc2)C1)N(Cc1cccs1)C1CC1 (stereo not drawn),.,.,.,.,2408,.
Cc1cc(C)c(S(=O)(=O)NCCn2c(C)cc3ccccc32)c(C)c1,2078,.,.,/,/,.
Cc1cc2cc(CN3C(=O)c4ccccc4C3=O)ccc2n1C,.,.,.,2708,.,.
O=C(c1ccccc1)c1cnc(-c2ccc(Cl)cc2)s1,.,.,.,/,/,28.6
O=C(Nc1ccc(N2CCCCC2)cc1)c1ccccc1,.,.,.,/,/,19
S=C(c1cn(CCOc2cccc3ccccc23)c2ccccc12)N1CCCC1,3070,.,.,3153,3691,.
CCOC(=O)C(=O)N1CCN(c2cc3c(cc2[N+](=O)[O-])n(C)c(=O)n3C)CC1,.,.,.,.,.,.
COc1cc(OC)cc(-n2nnnc2SCC(=O)Nc2ccc(C(C)=O)cc2)c1,.,.,.,/,/,51.1
COc1ccc(N2C(=O)c3ccccc3NC2c2ccc(OC)c(CSc3ccccn3)c2)cc1 (stereo not drawn),2247,.,.,/,/,.
COCCN(Cc1ccccc1)C(=S)Nc1ccc(OC(F)F)cc1,.,.,.,.,.,.
Cc1cc(C)c(S(=O)(=O)NCc2ccc3c(c2)cc(C)n3C)c(C)c1,2083,.,.,/,/,.
O=C(Nc1nc(-c2nc3ccccc3s2)cs1)c1ccc(S(=O)(=O)N2CCOCC2)cc1,.,.,.,/,/,.
Cc1ccc(NC(=O)/C(=C/c2cccc([N+](=O)[O-])c2)NC(=O)C2CCCCC2)c(C)c1,.,.,.,/,/,.
CC1CC(C(F)(F)F)n2nc(C(=O)O)cc2N1 (stereo not drawn),.,.,.,/,/,.
COc1ccccc1C(=O)Nc1ccccn1,.,24,.,/,/,.
CC(=O)N1CCN(c2ccc(NC(=O)/C=C/c3ccccc3)cc2)CC1,.,24.0,.,.,.,.
COc1ccc(CN2CCN(Cc3nc4ccccc4s3)CC2CCO)c(C)c1C (stereo not drawn),.,.,.,.,.,.
SMILES,TR-FRET SRC-2 ct,PPARg SRC2 recr,PPARg SRC-3 ag,SRC3 TRFRET art,SRC1 TRFRET art,PPARg SRC-1 ag
Cc1ccc(OC/C(O)=C(\C#N)c2nc3ccccc3s2)cc1,.,.,.,.,.,.
Cc1ccc(C(=O)Nc2ccc(N3CCCC3)cc2)cc1,.,.,.,.,.,22
Cn1c(/C(C#N)=C(\O)COc2ccc3ccccc3c2)nc2ccccc21,2360,31.8,.,.,.,.
O=C(CSc1nc2c(c(=O)[nH]1)CCC2)Nc1cccc(Cl)c1,.,.,.,/,/,.
COC(=O)c1ccc(COC(=O)c2ccc(S(=O)(=O)N3CCC(C)CC3)cc2)o1,.,.,.,/,/,21
N#Cc1c(N)nc(SCC(=O)NC2CCCCC2)c(C#N)c1-c1ccc(Cl)cc1,.,.,.,/,/,42.6
N#Cc1cc2c(nc1SCc1cccc(Cl)c1)CCCCC2,.,.,.,/,/,.
CCN(CC)S(=O)(=O)c1ccc(/C=C/C(=O)OCC(=O)N(C(C)C)C(C)C)cc1,.,.,.,.,.,.
CCCn1c(SCC(=O)N2CCCC(C)C2)nnc1-c1ccccn1 (stereo not drawn),.,.,.,.,.,.
